Screens deposited in PubChem by National Center for Advancing Translational Sciences (NCATS).
KB-V1 cytotox: kills drug-selected multidrug resistant KB-V1 cells; KB-V1 MDR cells viability, CellTiter-Glo, 72 h; Potency, µM (series often up to 46.1 µM), actives largely listed as cytotoxic; 3.4% of 400,000 active; note: nearly all actives have a fitted effect of over 60% in size
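Cells of the MDR subline KB-V1 are plated, dosed with compound at multiple concentrations, and incubated 72 h at 37 degrees C; CellTiter-Glo is then added and luminescence read after 10 min.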
HT1080NT lethal: kills 2HG-producing HT-1080-NT fibrosarcoma cells | Potency, µM (top dose mostly 46.1 µM), without a hit: top-dose activity, negative = less viability, actives largely listed as cytotoxic | AID 686970 | 1.6% of 360,000 active | HT-1080-NT fibrosarcoma viability, CellTiter-Glo ATP luminescence, 48 h;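 note: NT is the 2HG producing partner of a matched IDH1 knockdown line; 0% = DMSO-treated cells and -100% = media-only wells without cells; nearly all actives have a fitted effect of over 55% in size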
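A 48-hour cytotoxicity screen used HT-1080-NT cells plated 2 hours before compound delivery. ATP-based CellTiter-Glo luminescence measured viability, normalized to DMSO and no-cell controls.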
HT1080 IDH1KD tx: kills HT-1080 cells with IDH1 knockdown; HT-1080 IDH1 knockdown viability, ATP luminescence, 48 h; Potency, µM (doses to about 46.1 µM), for the others: at the highest dose activity, negative = toxicity, actives largely listed as cytotoxic; 2% of 360,000 active; AID 686971;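 note: 0% = DMSO wells and -100% = cell-free medium wells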
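CellTiter-Glo luminescence after 48 h compound exposure at 37 degrees C of IDH1-knockdown HT-1080 cells in 5% FBS RPMI. %Activity scaled between DMSO wells and cell-free media wells, with curves fitted and assigned curve classes.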
KB-3-1 cytotox: kills parental KB-3-1 adenocarcinoma cells. AID 1347075. KB-3-1 viability, CellTiter-Glo ATP luminescence, 72 h. Potency, µM (doses to about 46.1 µM), most hits filed as cytotoxic. 1.4% of 400,000 active; note: nearly all actives have a fitted effect of over 60% in size
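Viability of parental KB-3-1 cells, measured by CellTiter-Glo luminescence, followed a 72 h incubation at 37 °C with pinned compounds in phenol-red-free DMEM containing 10% FBS.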
TDP1 cell noCPT: qHTS for Inhibitors of human tyrosyl-DNA phosphodiesterase 1 (TDP1): qHTS in cells in absence of CPT; DT40 Tdp1-/- hTDP1 cells, no CPT, ATP luminescence, 48 h; Potency, µM (titrated, usually from 46.2 µM), without a hit: at the top dose activity change, negative = growth inhibition, actives largely listed as inhibitors; 15% of 420,000 active; note: nearly all actives have a fitted effect of over 55% in size
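Readout: luminescence from CellTiter-Glo after 30 min in the dark at RT. Cells: DT40 Tdp1-/- with stable hTDP1, 400/well. Exposure: compounds alone, ≥48 hr, 37 °C.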
TDP1 cell CPT: DT40-hTDP1 cell growth loss with CPT; chicken DT40 Tdp1-/-;hTDP1 cells + 20 nM CPT, ATP luminescence, 48 h; Potency, µM (doses to about 46.2 µM), for the others: at the top dose activity change, negative = growth inhibition, hits mostly inhibitors; 12% of 420,000 active; AID 686979; note: nearly all actives have a fitted effect of over 55% in size
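Cell growth measured by CellTiter-Glo luminescence after a minimum 48 h, 37 C compound exposure with 20 nM CPT in Tdp1-knockout DT40 cells stably expressing hTDP1, seeded 400/well; qHTS titration format.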
* hit, by the source's call; i = inactive; ? = inconclusive; nt = no result shown; [ ] = another dose, or the depositor's remark. The list is not random: actives were taken first. Their share in the collection is about 19%. Calls come from the whole dose curve; as a rule, active = well fitted curve in the direction sought with a large enough effect; inconclusive = small, poorly fitted or top-dose-only effect, or another doubt; inactive = no such curve, though single readings can be large; an effect the other way counts as inactive or inconclusive. Unless noted, % is set by controls: 0 for no effect and ±100 for the full control effect; potency is the fitted concentration of half-maximal effect.

SMILES	KB-V1 cytotox	HT1080NT lethal	HT1080 IDH1KD tx	KB-3-1 cytotox	TDP1 cell noCPT	TDP1 cell CPT
Cc1ccccc1-c1ccc(/C=C2/SC(N3CCOCC3)=NC2=O)o1	?	-24%	?	i	7.3µM*	2.9µM*
CCn1c(NCc2ccco2)nc2c1c(=O)n(C)c(=O)n2C	?	-1%	4%	i	12µM*	?
Cc1cc(C)c(OCC(=O)NCC(c2ccco2)N2CCCCC2)c(C)c1 (stereo not given)	i	-6%	-1%	i	?	?
CCC(Sc1nc2ccccc2c(=O)n1CC1CCCO1)C(=O)NCc1cccnc1 (stereo not given)	?	-17%	-1%	i	-6%	-17%
Cc1ccc(C)c(NC(=O)CN(C)C(=O)c2ccc(S(=O)(=O)N3CCCCCC3)cc2)c1	i	6%[9.24 µM]	-2%	i	-2%	-33%
CNC(=S)N(Cc1ccco1)Cc1cc2cc3c(cc2[nH]c1=O)OCCO3	i	-1%	-6%	i	?	?
COc1ccc(-c2cc(=Nc3ccc(C)cc3)c3ccccc3o2)cc1	i	?	?	i	?	?
O=C(NCC(=O)N1CCN(Cc2c(F)cccc2Cl)CC1)c1cccc(Cl)c1	?	-22%	-26%	i	16µM*	6.5µM*
CC(C)[C@@H]1Cc2[nH]n(C)c(=O)c2[C@H](c2ccc(Cl)cc2)O1	i	15%	4%	i	-9%	4%
O=C(/C=C/c1cccc(Cl)c1)c1nc2ccccc2[nH]1	i	?	?	?	9.2µM*	12µM*
CCn1nc(C)c(CN2CCc3c([nH]c4ccccc34)C2c2ccc(F)c(OC)c2)c1C (stereo not given)	?	-29%	-2%	?	12µM*	29µM*
COCC(C)n1c(SCc2ccc(C(=O)OC)cc2)nc2ccccc2c1=O (stereo not given)	i	-16%	-24%	i	9.2µM*	12µM*
O=C(Nc1nc2ccccc2s1)c1cc(-c2ccccc2)nn1-c1ccccc1	21µM*	-29%	?	?	10µM*	?
Cc1ccc(/C=N/NC(=O)c2cc(C3CC3)nc3ccccc23)o1	?	?	5.8µM*	?	3.7µM*	4.1µM*
CCN1c2ccccc2-c2nc3ccccc3n2C1c1ccccn1 (stereo not given)	i	-8%	-13%	i	16µM*	?
COc1ccccc1NS(=O)(=O)c1ccc(C(=O)NCC(c2ccccc2OC)N(C)C)cc1 (stereo not given)	i	-2%	5%	i	-13%	-11%
CC1CCCCN1S(=O)(=O)c1ccc(NC(=O)c2ccco2)cc1 (stereo not given)	i	0%	3%	i	?	-24%
CCCn1nnc(NC(=S)NC(=O)/C=C/c2ccc(Cl)cc2)n1	i	-12%	-1%	i	-6%	-7%
COc1ccccc1-c1nc2c(c(SCC(=O)Nc3ccc(C)c(C)c3)n1)Cc1c(CO)cnc(C)c1O2	nt	nt	nt	nt	9.2µM*	16µM*
Clc1ccc(/C=N/c2c(-c3ccco3)nc3ccccn23)cc1	i	-10%	-4%[9.24 µM]	i	?	?
CCc1c(-c2cccc(Br)c2)ncn1Cc1cccc(-c2ccccc2)c1	i	-93%	?	?	23µM*	?
Fc1ccccc1-c1nc(-c2ccc(Br)o2)no1	i	-5%	1%	i	1%	4%
Cc1ccc(-n2nc(CO)c(C(=O)NCCCCc3ccccc3)n2)cc1C	nt	nt	nt	nt	-18%	-16%
Cc1ccnc2c(N)cccc12	i	nt	nt	?	13µM*	?
